# Data: PMC11062922 (Nature Chemical Biology, 2023)
# Like-named read-outs stand apart in the source and are kept apart here.
# Legend:
# Parameters in all cases: species or system human, MV4-11 + K-562 + COLO205 + SK-N-BE2 + OVCAR-8
# ABL1 = settings: read-out: apparent Kd, n = 1
# ABL2 = settings: read-out: apparent Kd, n = 1
# ATM = settings: read-out: apparent Kd, n = 1
# HCK = settings: read-out: apparent Kd, n = 1
# PHKG2 = settings: read-out: apparent Kd, n = 1
# PRKX = settings: read-out: apparent Kd, n = 1
# PTK6 = settings: read-out: apparent Kd, n = 1
# RPS6KA4 = settings: read-out: apparent Kd, n = 1
# SRC = settings: read-out: apparent Kd, n = 1
# YES1 = settings: read-out: apparent Kd, n = 1
# CSNK1E = settings: read-out: apparent Kd, n = 1
# ROCK2 = settings: read-out: apparent Kd, n = 1
# TNIK = settings: read-out: apparent Kd, n = 1
# CSNK1A1 = settings: read-out: apparent Kd, n = 1
# MAPK8 = settings: read-out: apparent Kd, compound concentrations: 100 nM and 1000 nM (sheet 'Samples'), n = 1
# CDK17 = settings: read-out: apparent Kd, compound concentrations: 100 nM and 1000 nM (sheet 'Samples'), n = 1
# RIOK2 = settings: read-out: apparent Kd, compound concentrations: 100 nM and 1000 nM (sheet 'Samples'), n = 1
# ADCK1 = settings: read-out: apparent Kd, n = 1
# PIK3CD = settings: read-out: apparent Kd, n = 1
# STK3 = settings: read-out: apparent Kd; compound concentrations: 100 nM and 1000 nM (sheet 'Samples'), CATDS: 1.36866990132516E-2; n = 1
# [1] = compound concentrations:100 nM and 1000 nM (sheet 'Samples')
smiles,measurement,setting,value
O=C1NC(=O)C(N2CCc3ccccc32)=C1c1ccccc1Cl [SB-373598],potency estimated from few doses,ABL1; [1],172 nM
same,potency estimated from few doses,ABL2; [1],329 nM
same,potency estimated from few doses,ATM; [1],39.1 nM
same,potency estimated from few doses,HCK; [1],312 nM
same,potency estimated from few doses,PHKG2; [1],872 nM
same,potency estimated from few doses,PRKX; [1],367 nM
same,potency estimated from few doses,PTK6; [1],606 nM
same,potency estimated from few doses,RPS6KA4; [1],1220 nM
same,potency estimated from few doses,SRC; [1],134 nM
same,potency estimated from few doses,YES1; [1],128 nM
Fc1ccc(-c2c(-c3ccncc3)[nH]c3cccnc23)cc1 [RO1153853-000],potency estimated from few doses,"CSNK1E; compound concentrations: 100 nM and 1000 nM (sheet 'Samples'), CATDS: 9.9990073063758705E-2",274 nM
CN1C[C@@H]2Cn3c(c(C4=C(c5cn(C)c6ccccc56)C(=O)NC4=O)c4ccccc43)C[C@H]2C1.Cl [RO0320234-001],potency estimated from few doses,ABL1; [1],93.7 nM
same,potency estimated from few doses,ABL2; [1],5.56 nM
same,potency estimated from few doses,ATM; [1],29.7 nM
same,potency estimated from few doses,HCK; [1],317 nM
same,potency estimated from few doses,PHKG2; [1],2180 nM
same,potency estimated from few doses,PRKX; [1],925 nM
same,potency estimated from few doses,PTK6; [1],970 nM
same,potency estimated from few doses,RPS6KA4; [1],1630 nM
same,potency estimated from few doses,SRC; [1],120 nM
same,potency estimated from few doses,YES1; [1],97.8 nM
Cl.Cl.NCC(C(=O)Nc1cc(Br)c(-c2ccnc3[nH]ccc23)s1)c1ccccc1.NCC(C(=O)Nc1cc(Br)c(-c2ccnc3[nH]ccc23)s1)c1ccccc1 (centres unmarked) [GSK1269851A],potency estimated from few doses,ABL1; [1],1040 nM
same,potency estimated from few doses,ABL2; [1],433 nM
same,potency estimated from few doses,ATM; [1],275 nM
same,potency estimated from few doses,HCK; [1],554 nM
same,potency estimated from few doses,PHKG2; [1],2300 nM
same,potency estimated from few doses,PRKX; [1],1890 nM
same,potency estimated from few doses,PTK6; [1],1450 nM
same,potency estimated from few doses,ROCK2; [1],1330 nM
same,potency estimated from few doses,SRC; [1],523 nM
same,potency estimated from few doses,YES1; [1],378 nM
Clc1cc(Cl)cc(Nc2ccnc(Nc3cc(Cl)cc(Cl)c3)n2)c1 [GSK175726A],potency estimated from few doses,"ABL1; compound concentrations: 100 nM and 1000 nM (sheet 'Samples'), CATDS: 2.5998529843594201E-2",83.2 nM
same,potency estimated from few doses,"ABL2; compound concentrations: 100 nM and 1000 nM (sheet 'Samples'), CATDS: 0.155143101703651",7.68 nM
same,potency estimated from few doses,"ATM; compound concentrations: 100 nM and 1000 nM (sheet 'Samples'), CATDS: 2.7134606068091E-2",77.5 nM
same,potency estimated from few doses,"HCK; compound concentrations: 100 nM and 1000 nM (sheet 'Samples'), CATDS: 1.3478571983596799E-2",316 nM
same,potency estimated from few doses,"PHKG2; compound concentrations: 100 nM and 1000 nM (sheet 'Samples'), CATDS: 8.5028793142563602E-3",1680 nM
same,potency estimated from few doses,"PRKX; compound concentrations: 100 nM and 1000 nM (sheet 'Samples'), CATDS: 1.0278626389666701E-2",722 nM
same,potency estimated from few doses,"PTK6; compound concentrations: 100 nM and 1000 nM (sheet 'Samples'), CATDS: 9.7207770515578794E-3",894 nM
same,potency estimated from few doses,"RPS6KA4; compound concentrations: 100 nM and 1000 nM (sheet 'Samples'), CATDS: 8.4689848583526291E-3",1720 nM
same,potency estimated from few doses,"SRC; compound concentrations: 100 nM and 1000 nM (sheet 'Samples'), CATDS: 2.4757216834404398E-2",90.3 nM
same,potency estimated from few doses,"YES1; compound concentrations: 100 nM and 1000 nM (sheet 'Samples'), CATDS: 2.3154900781863899E-2",101 nM
CCn1c(-c2nonc2N)nc2c(C#CC(C)(C)O)nc(OCCN)cc21.CCn1c(-c2nonc2N)nc2c(C#CC(C)(C)O)nc(OCCN)cc21.Cl.Cl [GSK902056A],potency estimated from few doses,PRKX; [1],176 nM
Cl.ON=C1CCc2cc(-c3nc(C4CCNCC4)[nH]c3-c3ccncc3)ccc21 [SB-614067-R],potency estimated from few doses,CSNK1E; [1],1190 nM
CCn1c(-c2nonc2N)nc2c(-c3ccccc3)ncc(OCCCN)c21.CCn1c(-c2nonc2N)nc2c(-c3ccccc3)ncc(OCCCN)c21.O=C(O)C(F)(F)F.O=C(O)C(F)(F)F [GSK260205A],potency estimated from few doses,"CSNK1E; compound concentrations: 100 nM and 1000 nM (sheet 'Samples'), CATDS: 3.6163147578600598E-2",706 nM
same,potency estimated from few doses,"TNIK; compound concentrations: 100 nM and 1000 nM (sheet 'Samples'), CATDS: 3.2855545776320001E-2",950 nM
CCOC(=O)N1CCC(n2cnc(-c3ccc(F)cc3)c2-c2ccnc(N)n2)CC1 [SB-219952],potency estimated from few doses,"ABL1; compound concentrations: 100 nM and 1000 nM (sheet 'Samples'), CATDS: 8.9388068544210691E-3",1180 nM
same,potency estimated from few doses,"ABL2; compound concentrations: 100 nM and 1000 nM (sheet 'Samples'), CATDS: 1.2118968768927599E-2",552 nM
same,potency estimated from few doses,"CSNK1A1; compound concentrations: 100 nM and 1000 nM (sheet 'Samples'), CATDS: 5.7270515376472299E-2",44.2 nM
same,potency estimated from few doses,"CSNK1E; compound concentrations: 100 nM and 1000 nM (sheet 'Samples'), CATDS: 8.1899018563860101E-2",27.3 nM
same,potency estimated from few doses,"HCK; compound concentrations: 100 nM and 1000 nM (sheet 'Samples'), CATDS: 1.02495423413253E-2",814 nM
same,potency estimated from few doses,MAPK8; CATDS: 8.8818893864712808E-3,1210 nM
same,potency estimated from few doses,"PHKG2; compound concentrations: 100 nM and 1000 nM (sheet 'Samples'), CATDS: 9.7897546431884499E-3",916 nM
same,potency estimated from few doses,"PTK6; compound concentrations: 100 nM and 1000 nM (sheet 'Samples'), CATDS: 1.0027639490301001E-2",861 nM
same,potency estimated from few doses,"SRC; compound concentrations: 100 nM and 1000 nM (sheet 'Samples'), CATDS: 1.0314047860945599E-2",802 nM
same,potency estimated from few doses,"YES1; compound concentrations: 100 nM and 1000 nM (sheet 'Samples'), CATDS: 1.05685479515238E-2",755 nM
COc1ccc(Nc2ncc(C#N)c(Nc3ccccc3C(N)=O)n2)cc1N1CCN(C)CC1.Cl [GSK1558669A],potency estimated from few doses,"ABL1; compound concentrations: 100 nM and 1000 nM (sheet 'Samples'), CATDS: 1.2086196789939699E-2",112 nM
same,potency estimated from few doses,"ABL2; compound concentrations: 100 nM and 1000 nM (sheet 'Samples'), CATDS: 8.4087803089845196E-3",334 nM
same,potency estimated from few doses,CDK17; CATDS: 6.8555901877920197E-3,789 nM
same,potency estimated from few doses,"HCK; compound concentrations: 100 nM and 1000 nM (sheet 'Samples'), CATDS: 7.9271656911812094E-3",417 nM
same,potency estimated from few doses,"PTK6; compound concentrations: 100 nM and 1000 nM (sheet 'Samples'), CATDS: 1.8195014804837699E-2",44.6 nM
same,potency estimated from few doses,RIOK2; CATDS: 6.5501119131463198E-3,1000 nM
same,potency estimated from few doses,"RPS6KA4; compound concentrations: 100 nM and 1000 nM (sheet 'Samples'), CATDS: 8.4346807860121598E-3",330 nM
same,potency estimated from few doses,"TNIK; compound concentrations: 100 nM and 1000 nM (sheet 'Samples'), CATDS: 6.3415403729181101E-3",1210 nM
same,potency estimated from few doses,"YES1; compound concentrations: 100 nM and 1000 nM (sheet 'Samples'), CATDS: 8.5191429755921595E-3",318 nM
CN(c1ccc(NC(=O)Nc2cccc(Cl)c2)cc1)c1ccnc(N)n1.Cl [GW830707A],potency estimated from few doses,"ABL1; compound concentrations: 100 nM and 1000 nM (sheet 'Samples'), CATDS: 1.69612830125371E-2",90.3 nM
same,potency estimated from few doses,"ABL2; compound concentrations: 100 nM and 1000 nM (sheet 'Samples'), CATDS: 3.1249349132144801E-2",18.9 nM
same,potency estimated from few doses,"ATM; compound concentrations: 100 nM and 1000 nM (sheet 'Samples'), CATDS: 7.3316367539925598E-2",4.81 nM
same,potency estimated from few doses,"ROCK2; compound concentrations: 100 nM and 1000 nM (sheet 'Samples'), CATDS: 3.3185939241444598E-2",16.9 nM
same,potency estimated from few doses,"SRC; compound concentrations: 100 nM and 1000 nM (sheet 'Samples'), CATDS: 2.2534153996718501E-2",38.6 nM
same,potency estimated from few doses,"YES1; compound concentrations: 100 nM and 1000 nM (sheet 'Samples'), CATDS: 2.3597692911318701E-2",34.5 nM
CCn1c(-c2nonc2N)nc2c(C#CC(C)(C)O)nc(CN3CCCC3)cc21 [GSK1000163A],potency estimated from few doses,"PRKX; compound concentrations: 100 nM and 1000 nM (sheet 'Samples'), CATDS: 0.25481287922850399",759 nM
Cl.NCc1ccc(-c2nc(-c3ccc(Cl)c(O)c3)c(-c3ccncc3)[nH]2)cc1 [SB-476429-A],potency estimated from few doses,CSNK1E; [1],1380 nM
Cc1cccc(Nc2nc(N[C@H]3CCNC3)ncc2C(N)=O)c1.Cl [GSK2197149A],potency estimated from few doses,ADCK1; [1],1560 nM
same,potency estimated from few doses,CSNK1A1; [1],1560 nM
same,potency estimated from few doses,PIK3CD; [1],10.5 nM
same,potency estimated from few doses,TNIK; [1],1590 nM
O=C(O)C(F)(F)F.O=c1[nH]ccc2nc(N[C@@H]3CCNC3)nc(Nc3ccc4c(c3)S(=O)(=O)CC4)c12 [GSK2181306A],potency estimated from few doses,"ADCK1; compound concentrations: 100 nM and 1000 nM (sheet 'Samples'), CATDS: 1.2751360912585E-2",448 nM
same,potency estimated from few doses,CDK17; CATDS: 9.5654152520578493E-3,979 nM
same,potency estimated from few doses,"CSNK1A1; compound concentrations: 100 nM and 1000 nM (sheet 'Samples'), CATDS: 1.4603210367733301E-2",330 nM
same,potency estimated from few doses,"PHKG2; compound concentrations: 100 nM and 1000 nM (sheet 'Samples'), CATDS: 1.09538750738594E-2",657 nM
same,potency estimated from few doses,RIOK2; CATDS: 8.1231795228866102E-3,1810 nM
same,potency estimated from few doses,"RPS6KA4; compound concentrations: 100 nM and 1000 nM (sheet 'Samples'), CATDS: 1.6454900639240402E-2",258 nM
same,potency estimated from few doses,STK3,381 nM
same,potency estimated from few doses,"TNIK; compound concentrations: 100 nM and 1000 nM (sheet 'Samples'), CATDS: 1.2529799183739801E-2",467 nM
COc1cc(Nc2nccc(-c3cnn4ncccc34)n2)cc(OC)c1 [GW801372X],potency estimated from few doses,"ATM; compound concentrations: 100 nM and 1000 nM (sheet 'Samples'), CATDS: 3.2681942140962102E-2",274 nM
same,potency estimated from few doses,CDK17; CATDS: 1.7691642172044799E-2,1920 nM
same,potency estimated from few doses,MAPK8; CATDS: 2.2830325415810902E-2,746 nM
same,potency estimated from few doses,"PIK3CD; compound concentrations: 100 nM and 1000 nM (sheet 'Samples'), CATDS: 4.4256260948390198E-2",135 nM
same,potency estimated from few doses,RIOK2; CATDS: 1.79748800643771E-2,1790 nM
